The source of these data is PubChem BioAssay (NCATS).

Assay [1] in a line: Cell Viability - Hek293 (AID 427;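 active = compounds whose dose-response curve shows a full or clear partial loss of cell viability, called from curve shape rather than a numeric limit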;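 also: potency is read from the fitted curve at half-maximal effect; cells exposed to compound for 40 hours at 37 °C before reading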). The following applies: qHTS. Summed up:
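HEK293 cells in complete medium were exposed to compound for 40 hr at 37 °C, then cellular ATP was read by CellTiter-Glo luminescence. Data were normalized to DMSO (basal) and 100 uM tamoxifen (100% inhibition), and AC50 came from Hill fits.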

A short description of assay [2]: Cell Viability - N2a (AID 540).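 Also: plate controls were DMSO alone for no effect and tamoxifen control for full effect; nearly all actives have a fitted effect of over 45% in size.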 The conditions noted are these: N2a mouse neuroblastoma cell viability; activity change, negative = cytotoxicity: at 92.2 µM (top of the series). Summed up: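 Cytotoxicity was scored as loss of cellular ATP in N2a cells, a mouse neuroblastoma line. Compounds are applied in a qHTS concentration series for 40 hr at 37 °C.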
Assay [3] can be described thus: Cell Viability - H-4-II-E (AID 543). Also: % is scaled to controls: 0 for no effect and ±100 for the full control effect; nearly all actives have a fitted effect of over 35% in size. The conditions noted are these: H-4-II-E rat hepatoma viability; series mostly up to 92.2 µM. The procedure, abridged:
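Cells seeded at 1500 per well and rested 5 hr; compounds added; 40 hr incubation at 37 °C; CellTiter-Glo added, 20 min at room temperature; luminescence read. Hill-equation fits gave AC50.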

Assay [4] can be described thus: Cell Viability - SH-SY5Y (AID 544).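 Also: 0% = DMSO alone and -100% = 100 µM tamoxifen; nearly all actives have a fitted effect of over 55% in size.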 The following applies: SH-SY5Y neuroblastoma cell viability; viability change, negative = cytotoxic: at 92.2 µM (top of the series). Summed up: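 Cells were plated at 1500 per well and allowed 5 hr at 37 °C. Compounds were added across a concentration range and incubated 40 hr at 37 °C. CellTiter-Glo was added for 20 min at room temperature before luminescence reading.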

The nature of assay [5]: Cell Viability - Renal Proximal Tubule (AID 545).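 Also: 0% = DMSO only and -100% = 100 µM tamoxifen; nearly all actives have a fitted effect of over 40% in size.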 The conditions noted are these: renal proximal tubule cells viability, primary cells of rat origin; activity change, negative = cytotoxicity: at 91.7 µM (top of the series). The procedure, abridged:
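Luminescent ATP signal (CellTiter-Glo) served as the viability read-out after 40 hr compound exposure of freshly isolated rat proximal tubule cells at 37 °C. Concentration-dependent ATP loss was fitted with the Hill equation to give AC50.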

Assay [6] in a line: Cell Viability - LYMP2-004 (AID 966).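 Also: plate controls were DMSO only for no effect and tetraoctylammonium bromide control for full effect; nearly all actives have a fitted effect of over 65% in size.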 The conditions noted are these: LYMP2-004 lymphoblastoid cell viability, qHTS; series mostly up to 92.2 µM. Summed up:
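qHTS cytotoxicity: human lymphoblastoid line, 24 hr compound treatment, 37 C, complete medium. Viability read as cellular ATP via luciferase luminescence; tetraoctylammonium bromide served as positive control.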

Assay [7] is described as follows: Cell Viability - LYMP2-005 (AID 967).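 Also: cells exposed to compound for 24 h at 37 °C; plate controls were DMSO only for no effect and 92 µM tetraoctylammonium bromide control for full effect.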 The conditions noted are these: LYMP2-005 lymphoblastoid cell viability; series mostly up to 92.2 µM. The procedure, abridged:
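Acute cytotoxicity is scored as a concentration-dependent drop in intracellular ATP in human lymphoblastoid LYMP2-005 cells after 24 h compound treatment. ATP is quantified by luciferase luminescence, and AC50 is derived by Hill-equation modelling.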

Assay [8] in a line: Cell Viability - LYMP2-009 (AID 968).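 Also: cells exposed to compound for 24 h at 37 °C; 0% = DMSO alone and the full-kill end = tetraoctylammonium bromide at 92 µM; nearly all actives have a fitted effect of over 55% in size.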 The conditions noted are these: LYMP2-009 lymphoblastoid cell viability; series mostly up to 92.2 µM.
Assay [9] is described as follows: Cell Viability - LYMP2-015 (AID 971).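 Also: 0% = DMSO only and full effect = 92 µM tetraoctylammonium bromide; nearly all actives have a fitted effect of over 55% in size.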 The conditions noted are these: LYMP2-015 lymphoblastoid cell viability; series mostly up to 92.2 µM. The procedure, abridged: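 Cells are seeded at 2500 per well and incubated 5 hr at 37 C. Compounds are added across a concentration series for 24 hr at 37 C. CellTiter-Glo is added, and luminescence is read after 30 min at room temperature.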

Assay [10] can be described thus: Cell Viability - LYMP2-017 (AID 972).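 Also: cells exposed to compound for 24 hours at 37 °C; % is scaled to controls: 0 for no effect and ±100 for the full control effect; nearly all actives have a fitted effect of over 55% in size.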 The following applies: LYMP2-017 lymphoblastoid cell viability; series mostly up to 92.2 µM. The procedure, abridged: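 Cytotoxicity is scored as a concentration-dependent drop in cellular ATP in a human lymphoblastoid line after 24 hr treatment at 37 C. Values are AC50s from Hill-equation modelling.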
The nature of assay [11]: Cell Viability - LYMP2-006 (AID 978).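 Also: cells exposed to compound for 24 hours; % is scaled to controls: 0 for no effect and ±100 for the full control effect; nearly all actives have a fitted effect of over 60% in size.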 The conditions noted are these: LYMP2-006 lymphoblastoid cell viability, qHTS; series mostly up to 92.2 µM. The procedure, abridged: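 Cells are seeded at 2500 per well and rested 5 hr at 37 C. Compounds are added across a concentration series for 24 hr at 37 C, after which ATP is quantified by luciferase luminescence.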
Assay [12] is described as follows: Cell Viability - LYMP2-010 (AID 981). The conditions noted are these: LYMP2-010 lymphoblastoid cell viability, qHTS; series mostly up to 92.2 µM. The procedure, abridged:
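Steps: seed 2500 LYMP2-010 cells per well; incubate 5 hr at 37 C; add compound; incubate 24 hr at 37 C; add CellTiter-Glo, wait 30 min at room temperature; read luminescence. Concentration-response fitted to Hill equation for AC50.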
In general terms: In qHTS, concentration-response curves come from the screen itself.

Assay [13] is described as follows: qHTS assay for small molecule agonists of retinoid X receptor alpha signaling (AID 588544; calls by dose curve). The following applies: HEK293T RXRa-UAS-bla, beta-lactamase reporter, 18 h; 530 nm emission.
Assay [14] has as its target Retinoic acid receptor RXR-alpha (Homo sapiens) (UniProt P19793). The assay is described as above. The following applies: HEK293T RXRa-UAS-bla, beta-lactamase reporter, 18 h; series mostly up to 76.7 µM.
Assay [15] concerns the target Thyroid hormone receptor beta (Homo sapiens) (UniProt P10828). Kind of assay: qHTS assay for small molecule agonists of thyroid hormone receptor beta signaling (AID 588545; calls by dose curve; also: potency is read from the fitted curve at half-maximal effect). The conditions noted are these: TR-UAS-bla GripTite HEK 293, beta-lactamase ratio, agonist mode, 18 h; series mostly up to 76.7 µM. The procedure, abridged:
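Beta-lactamase reporter activity under TR response element control is measured in HEK 293 cells after 18 hrs compound exposure. Signal is ratiometric CCF4 fluorescence, 460/530 nm.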

Assay [16] can be described thus: qHTS assay for small molecule disruptors of the mitochondrial membrane potential - 1 hr assay (AID 651754; calls by dose curve; also: % is scaled to controls: 0 for no effect and ±100 for the full control effect; nearly all actives have a fitted effect of over 35% in size). The conditions noted are these: series mostly up to 92.2 µM. Summed up: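 Loss of mitochondrial potential shifts the cationic dye from red mitochondrial aggregates to green cytoplasmic monomers. Cells (HepG2) are treated with compound for 1 hr before a 30 min dye incubation at 37C.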

A short description of assay [17]: qHTS assay for small molecule disruptors of the mitochondrial membrane potential - 5 hr assay (AID 651755; calls by dose curve; also: % is scaled to controls: 0 for no effect and ±100 for the full control effect; nearly all actives have a fitted effect of over 40% in size). The conditions noted are these: JC-1-type ratio dye; series mostly up to 92.2 µM. Summed up:
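Seed HepG2 overnight, add compound, incubate 5 hr at 37C and 5% CO2, stain 30 min with Mito-MPS, then measure monomer (490/535 nm) and aggregate (540/590 nm) fluorescence.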

Assay [18] in a line: qHTS assay for small molecule agonists of the antioxidant response element (ARE) signaling pathway measured by Nrf2-dependant transcriptional activity (AID 720636; active = well fitted curve in the direction sought with a large enough effect in the repeat runs; an effect the other way counts as inactive or inconclusive; also: % of control where 0% means no effect). The conditions noted are these: ARE-luc HepG2, Nrf2 luciferase reporter, 16 h; series mostly up to 92.4 µM. The procedure, abridged: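 Nrf2-dependent transcription is measured in ARE-luc HepG2 cells: compound is applied for 16 hr at 37 C after a 6 hr attachment period, and luciferase activity is quantified by luminescence using ONE-Glo.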

The target in assay [19] is Nuclear receptor subfamily 1 group I member 2 (Rattus norvegicus) (UniProt Q9R1A7). Kind of assay: qHTS assay for small molecule activators of the rat pregnane X receptor (rPXR) signaling pathway (AID 651751; call rule not given here; also: 0% is about no effect). The conditions noted are these: rPXR reporter cells, luciferase (One-Glo), 24 h.
Sequence of Nuclear receptor subfamily 1 group I member 2 (Rattus norvegicus) (Q9R1A7 whole entry, looked up): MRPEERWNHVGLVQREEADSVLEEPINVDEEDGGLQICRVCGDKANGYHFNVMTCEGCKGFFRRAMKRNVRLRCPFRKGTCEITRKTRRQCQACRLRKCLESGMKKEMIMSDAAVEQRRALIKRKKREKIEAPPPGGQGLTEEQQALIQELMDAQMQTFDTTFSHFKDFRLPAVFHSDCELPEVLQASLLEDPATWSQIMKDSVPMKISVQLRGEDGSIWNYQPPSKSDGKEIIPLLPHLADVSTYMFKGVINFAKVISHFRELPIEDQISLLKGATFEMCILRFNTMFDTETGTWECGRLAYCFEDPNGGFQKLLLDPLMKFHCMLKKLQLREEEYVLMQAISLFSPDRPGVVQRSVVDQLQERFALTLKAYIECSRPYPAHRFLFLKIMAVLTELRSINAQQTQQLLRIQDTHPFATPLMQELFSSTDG
Assay [20] is described as follows: MultiTox-Fluor Cytotoxicity Assay - LYMP1-002 - Dead Cells (AID 960).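 Also: 0% = DMSO and 100% = tetraoctylammonium bromide; nearly all actives have a fitted effect of over 60% in size.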 The following applies: LYMP1-002 lymphoblastoid cells, dead-cell protease fluorescence; series mostly up to 46.1 µM. The procedure, abridged: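 Cells were plated, rested 5 hr, then treated with compound dilution series for 16 hr at 37 C. After adding substrate reagent and 60 min at room temperature, dead-cell protease fluorescence gave concentration-response curves fitted by the Hill equation.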

Several values for one entry are separate records, joined by “and”; a condition that tells them apart may be missing. Equal entries are not always repeated. Results filed as inconclusive are left out. Activity calls are given as the source filed them. Unless noted, calls follow the shape of the dose curve; as a rule, active = well fitted curve in the direction sought with a large enough effect; inconclusive = small, poorly fitted or top-dose-only effect, or another doubt; inactive = no such curve, though single readings can be large; an effect the other way counts as inactive or inconclusive.

Sequence of Thyroid hormone receptor beta (Homo sapiens) (P10828 whole entry, looked up): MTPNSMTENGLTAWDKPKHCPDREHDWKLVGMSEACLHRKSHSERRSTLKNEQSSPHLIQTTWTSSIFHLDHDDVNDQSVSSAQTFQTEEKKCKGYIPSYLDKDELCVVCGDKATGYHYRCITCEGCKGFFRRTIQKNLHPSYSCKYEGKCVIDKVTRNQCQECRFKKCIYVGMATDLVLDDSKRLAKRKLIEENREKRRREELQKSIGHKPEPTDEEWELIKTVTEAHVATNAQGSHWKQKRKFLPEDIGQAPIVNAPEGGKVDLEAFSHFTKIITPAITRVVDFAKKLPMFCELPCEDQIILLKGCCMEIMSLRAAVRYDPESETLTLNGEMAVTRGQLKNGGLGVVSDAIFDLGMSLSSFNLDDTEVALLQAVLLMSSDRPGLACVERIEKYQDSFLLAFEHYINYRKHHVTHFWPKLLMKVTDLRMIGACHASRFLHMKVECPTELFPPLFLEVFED
Sequence of Retinoic acid receptor RXR-alpha (Homo sapiens) (P19793 whole entry, looked up): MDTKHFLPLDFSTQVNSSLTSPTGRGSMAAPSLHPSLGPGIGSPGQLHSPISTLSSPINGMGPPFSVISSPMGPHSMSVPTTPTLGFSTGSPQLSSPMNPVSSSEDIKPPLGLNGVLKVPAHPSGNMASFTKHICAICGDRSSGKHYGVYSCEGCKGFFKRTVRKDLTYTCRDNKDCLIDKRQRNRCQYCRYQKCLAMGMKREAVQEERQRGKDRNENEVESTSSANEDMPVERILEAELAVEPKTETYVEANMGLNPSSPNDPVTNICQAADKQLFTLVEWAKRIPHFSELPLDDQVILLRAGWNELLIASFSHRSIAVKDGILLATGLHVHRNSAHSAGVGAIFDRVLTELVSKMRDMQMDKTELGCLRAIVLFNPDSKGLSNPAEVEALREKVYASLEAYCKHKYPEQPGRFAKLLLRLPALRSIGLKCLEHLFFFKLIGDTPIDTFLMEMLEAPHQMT

For the compound `CCCCCCN`, the Potency in assay [1] was > 92 µM (inactive). Besides, in [2], the activity change, negative = cytotoxicity is -7.51% (inactive). Also, the Potency result in assay [3], in assay [4], in [5], in assay [6], in [7] and in assay [8] was “inactive” throughout. The Potency entry in assay [9], in [10], in assay [11], in assay [12], in assay [14] and in assay [15] was “inactive” each time. The Potency result in [16], in assay [17] and in assay [18] was “inactive” throughout. Further, the max response in [13] is -10.9%; in assay [19], -1.94% (inactive).

With `OC1CCCCC1`, the Potency in assay [1] is > 92 µM (inactive). The activity change, negative = cytotoxicity in [2] was -3.26% (inactive). The Potency result in [3], in assay [4], in assay [5], in assay [20], in [6] and in assay [7] was “inactive” throughout. The Potency result in [8], in assay [9], in [10], in assay [11], in assay [12] and in assay [14] was “inactive” in each case. Besides, the Potency entry in [15] and in assay [18] was “inactive” each time. In addition, the figures for the max response in [13] and in assay [19] were -4.1% and 1.53% (inactive), respectively.

On to `CC(=O)OCc1ccc2c(c1)OCO2`, for which, in [1], the Potency was > 92 µM (inactive). In assay [2], the activity change, negative = cytotoxicity is -15.3% (inactive). The Potency result in assay [3], in [4], in assay [5], in assay [20], in assay [6] and in [8] was “inactive” throughout. In addition, the Potency entry in assay [9], in [10], in assay [11], in assay [12], in assay [14] and in [15] was “inactive” in each case. Also, the Potency result in assay [16], in assay [17] and in assay [18] was “inactive” throughout. Also, the max response was 17.8% in assay [13] and -6.58% (inactive) in assay [19].

In the case of `CCN(CC)c1ccc2c(C)cc(=O)oc2c1`, the Potency in [1] was > 92 µM (inactive); in [15], 22.4 µM (active). The activity change, negative = cytotoxicity in [2] is -15.7% (inactive). Besides, the Potency result in assay [4], in [6], in assay [7], in assay [8], in assay [9] and in [10] was “inactive” in each case. Also, the Potency result in assay [11], in assay [12] and in assay [18] was “inactive” in each case.

With `CC(=O)OC1CC(C)OC(C)O1` (stereo not given), the Potency in assay [1] was > 92 µM (inactive). In addition, the activity change, negative = cytotoxicity in assay [2] is 7.5% (inactive). Further, the Potency result in assay [3], in [4], in assay [5], in assay [20], in [6] and in [7] was “inactive” each time. Further, the Potency entry in assay [8], in assay [9], in assay [10], in assay [11], in assay [12] and in assay [14] was “inactive” throughout. Moreover, the Potency result in assay [15], in [16], in [17] and in assay [18] was “inactive” each time. The max response in assay [13] was -9.84% and -8.03%; in assay [19], -2.44% (inactive) and 3.14% (inactive).

For the compound `O=c1[nH]ncc2ccccc12`, the Potency in [1] is > 92 µM (inactive). For the same compound, in [2], the activity change, negative = cytotoxicity was -2.98% (inactive). Further, the Potency entry in [3], in [5], in [20], in [6], in [7] and in assay [8] was “inactive” throughout. Also, the Potency entry in [9], in [10], in [11], in [12], in assay [14] and in [15] was “inactive” in each case. Further, the Potency result in [16], in [17] and in assay [18] was “inactive” each time. In assay [4], the viability change, negative = cytotoxic was -82.8% (active). Further, the results for the max response in assay [13] and in [19] were 10.5% and -3.03% (inactive), respectively.

As for `CCCCC(CC)COCCCN` (stereo not given), the Potency in assay [1] is > 92 µM (inactive). The Potency entry in assay [3], in assay [4], in assay [5], in assay [20], in [6] and in assay [7] was “inactive” in each case. The Potency result in [8], in [9], in [10], in [11], in assay [12] and in [14] was “inactive” in each case. In addition, the Potency result in assay [15] and in assay [18] was “inactive” each time. The max response is 1.27% in assay [13] and 1.77% (inactive) in [19].
